Activity calls are given as the source filed them.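 How the source made its calls, unless noted: active means fluorescence slope after compound addition differing from the mean of all screened samples at 99.7% confidence, in either direction; inactive means the rest.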
Tests used:
[1] = inhibitors of TNFa-induced NFkB p65 translocation, primary screen, imaging, HUVEC, MLSMR starter and 10KST1 sets (AID 438;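 active means inhibition above 20% together with a positive visual image hit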;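 further: compound added about 3h40 before a 20 min TNFalpha stimulation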;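 on inhibition: signal is the nuclear over cytoplasmic p65 intensity ratio per well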); conditions: HUVEC TNFa-induced p65 nuclear translocation; cell count: measured here: nuclei count (cytotoxicity indicator), at 2.08 µM; inhibition: at 2 µM, stronger effect = higher value, 0% TNFa-plus-vehicle, 100% no-TNFa wells
[2] = reduction of polyQ htt aggregates in cells – imaging, exon1htt(103Q)mCFP cells, high-content imaging, primary screen (AID 483;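 active means visual image review flags a hit and inhibition of aggregation exceeds 20%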;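 further: compound exposure lasted 3 days before fixation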;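 on nuclei count: percent of the per-plate median nuclei count of sample wells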); conditions: exon1htt(103Q)mCFP cell line, aggregate imaging, at 2 µM; inhibition of aggregation: stronger effect = higher value; nuclei count: measured here: cell count, toxicity
[3] = endothelial E-selectin expression blockers – imaging, HUVEC, immunofluorescence, MLSMR starter and 10KST1 sets, primary screen (AID 487;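 active means visually confirmed hit in the image check and inhibition above 20%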;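 on inhibition: signal is fraction of cell area covered by stained E-selectin grains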;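 on nuclei count: 100% = median nuclei count of all wells on the same plate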); conditions: HUVEC TNFalpha-induced E-selectin immunofluorescence imaging, at 2 µM; inhibition: stronger effect = higher value; nuclei count: measured here: cell number, toxicity
[4] = target: Voltage-gated potassium channel subunit beta-2 (Rattus norvegicus) (UniProt P62483); assay: inhibitors of rat Kvbeta2 reductase activity – biochemical, NADPH fluorescence, primary screen (AID 622;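 active means fluorescence slope higher than the sample average by over 3 SD, cut at about -0.22 in these data, passing the limit was not always enough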;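 further: slope of raw intensity against log time taken from 70 to 1610 s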); conditions: recombinant KvBeta, 4-cyanobenzaldehyde reduction, at 10 µM, stronger effect = higher value
Voltage-gated potassium channel subunit beta-2 (Rattus norvegicus), sequence (P62483 whole entry, looked up): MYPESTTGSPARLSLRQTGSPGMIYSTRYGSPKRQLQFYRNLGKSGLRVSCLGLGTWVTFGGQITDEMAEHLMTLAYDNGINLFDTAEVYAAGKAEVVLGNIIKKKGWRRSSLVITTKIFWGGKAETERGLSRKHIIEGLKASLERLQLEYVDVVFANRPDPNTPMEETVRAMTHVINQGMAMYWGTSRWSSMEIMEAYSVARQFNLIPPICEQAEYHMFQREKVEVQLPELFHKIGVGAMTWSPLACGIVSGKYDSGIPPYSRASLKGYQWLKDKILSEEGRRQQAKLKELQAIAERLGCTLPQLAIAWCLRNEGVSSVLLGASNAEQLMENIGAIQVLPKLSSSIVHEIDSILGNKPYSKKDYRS

[5] = target: Voltage-gated potassium channel subunit beta-2 (Rattus norvegicus) (UniProt P62483); assay: enhancers of rat Kvbeta2 NADPH turnover – biochemical, NADPH fluorescence, primary screen (AID 623;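 active means NADPH fluorescence slope more negative than the mean of all samples by about 3 SD, 99.7% confidence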;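 further: fluorescence intensity change per second fitted from 20 to 320 s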); conditions: Recombinant KvBeta, NADPH fluorescence decrease slope, 10 min; at 10 µM; stronger effect = lower value
[6] = target: Alpha-2C adrenergic receptor (Homo sapiens) (UniProt P18825); assay: compounds altering alpha2C-coupled GIRK flux – cell-based, HEK293 alpha2C/GIRK1/2, thallium flux, primary screen (AID 624); conditions: thallium flux BTC fluorescence, at 10 µM, actives lie on both sides;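 further: slope of fluorescence ratio to pre-addition baseline per second over 15 to 24 s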
Alpha-2C adrenergic receptor (Homo sapiens), sequence (P18825 whole entry, looked up): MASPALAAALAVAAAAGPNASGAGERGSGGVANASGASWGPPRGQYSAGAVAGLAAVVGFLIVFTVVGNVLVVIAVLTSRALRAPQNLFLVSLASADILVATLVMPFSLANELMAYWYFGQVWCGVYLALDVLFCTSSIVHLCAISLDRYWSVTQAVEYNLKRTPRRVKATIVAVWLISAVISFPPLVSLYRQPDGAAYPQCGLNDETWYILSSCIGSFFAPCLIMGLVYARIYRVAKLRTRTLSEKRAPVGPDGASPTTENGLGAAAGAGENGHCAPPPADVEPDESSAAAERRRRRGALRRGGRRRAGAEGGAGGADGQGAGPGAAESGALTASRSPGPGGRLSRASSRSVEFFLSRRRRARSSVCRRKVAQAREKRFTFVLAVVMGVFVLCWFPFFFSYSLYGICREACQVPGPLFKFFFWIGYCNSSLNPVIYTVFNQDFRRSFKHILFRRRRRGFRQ

[7] = blockers of RIG-like receptor reporter activation – cell-based, Sendai virus stimulus, luciferase, 10K MLSCN set, TLR/RLR signaling modifier project, primary screen (AID 602276;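 active means inhibition at or above 50% at 10 µM; inactive means inhibition below 50%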;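 further: firefly luciferase from ISG56 promoter only with Renilla not read in this screen; 0% = Sendai virus plus DMSO and 100% = medium plus DMSO without virus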); conditions: HEK293 RL24 IRF3 luciferase reporter, at 10 µM, stronger effect = higher value
[8] = TLR3 IRF3 reporter activation blockers – cell-based, poly I:C stimulus, luciferase, 10K MLSCN set, primary screen (AID 602277;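 active means inhibition of the reporter signal at or above 50%; inactive means inhibition below 50%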); conditions: HEK293-TLR3 RL24 IRF3 luciferase reporter, at 10 µM, stronger effect = higher value

| SMILES | cell count [1] | inhibition [1] | inhibition of aggregation [2] | nuclei count [2] | inhibition [3] | nuclei count [3] | fluorescence slope [4] | NADPH fluorescence slope [5] | slope [6] | inhibition [7] | inhibition [8] |
| --- | --- | --- | --- | --- | --- | --- | --- | --- | --- | --- | --- |
| COc1ccc(-n2nc(C(=O)NCC(=O)NCC3CCCO3)c3ccccc3c2=O)cc1 (stereo not drawn) | 355 | -1.7% (inactive) | 13.1% (inactive) | 91.3% | -15.9% (inactive) | 100% | -0.435 (inactive) | -1.9e-05 (inactive) | 0.0067 (inactive) | 16.2% (inactive) | 23.6% (inactive) |
| O=C(NS(=O)(=O)c1ccc(NC(=O)C2CCCO2)cc1)c1ccccc1 (stereo not drawn) | 577 | -6% (inactive) | 2.1% (inactive) | 110% | -46.8% (inactive) | 125% | -0.328 (inactive) | -5.2e-05 (inactive) | 0.00463 (inactive) | 11.4% (inactive) | 17.7% (inactive) |
| CC(C)(CO)NC(=O)CCCOc1ccc(Cl)cc1Cl | 397 | -4.9% (inactive) | 6.2% (inactive) | 97.4% | 35.5% (inactive) | 98.8% | -0.431 (inactive) | -2.6e-05 (inactive) | 0.00385 (inactive) | -27.2% (inactive) | -47.8% (inactive) |
| O=C(Nc1ccc2c(c1)OCO2)C(c1ccccc1)N1CCC2(CC1)OCCO2 (stereo not drawn) | 649 | 2% (inactive) | -13.5% (inactive) | 107% | 23.5% (inactive) | 115% | -0.51 (inactive) | 3.6e-05 (inactive) | 0.00477 (inactive) | -14.7% (inactive) | 1% (inactive) |
| O=C(Nc1ccc2c(c1)OCCO2)c1cnc2n(c1=O)CCS2 | 550 | -2.3% (inactive) | 9.3% (inactive) | 78.2% | -8.2% (inactive) | 98.4% | -0.57 (inactive) | -5.8e-06 (inactive) | 0.00627 (inactive) | -79.9% (inactive) | -177% (inactive) |
| CCOc1ccc(/C=N/n2cnnc2)cc1 | 442 | -2.2% (inactive) | -4.7% (inactive) | 89.4% | 17.6% (inactive) | 117% | -0.402 (inactive) | -9.1e-05 (inactive) | 0.00521 (inactive) | 8.22% (inactive) | 20.1% (inactive) |
| Cc1ccc2c(c1)-c1c(cnn1CC(=O)Nc1ccccc1N1CCN(C)CC1)CO2 | 521 | -10.8% (inactive) | -22% (inactive) | 66.8% | -3.4% (inactive) | 108% | -0.507 (inactive) | -9e-06 (inactive) | 0.00599 (inactive) | 3.02% (inactive) | 7.29% (inactive) |
| COc1ccc(S(=O)(=O)Nc2cccc(C)n2)c2ccccc12 | 713 | 6.1% (inactive) | -1.6% (inactive) | 76.3% | 41.3% (inactive) | 92.3% | -0.528 (inactive) | 2.4e-05 (inactive) | 0.00605 (inactive) | -6.27% (inactive) | 0.733% (inactive) |
| O=c1oc2c3c4c(cc2cc1-c1nc2ccccc2[nH]1)CCCN4CCC3 | 451 | 5.9% (inactive) | 94.7% [may fluoresce] (active) | 112% | -25.7% (inactive) | 121% | -0.308 (inactive) | 1.6e-05 (inactive) | 0.00239 (inactive) | -24.1% (inactive) | -107% (inactive) |
| CCC(C(=O)Nc1ccccc1C(=O)N1CCCC1)N1C(=O)c2ccccc2C1=O (stereo not drawn) | 623 | 16.8% (inactive) | -16.8% (inactive) | 109% | -112% (inactive) | 112% | -0.356 (inactive) | 9.2e-06 (inactive) | 0.0034 (inactive) | 4.49% (inactive) | 15.4% (inactive) |
| CCOc1cc(NC(=O)c2ccco2)c(OCC)cc1NC(=O)COc1ccccc1C | 388 | 0% (inactive) | -11.9% (inactive) | 107% | -74.7% (inactive) | 129% | -0.00358 (active) | 3.9e-06 (inactive) | 0.00663 (inactive) | -1.87% (inactive) | -75.9% (inactive) |
| Cc1ccc(S(=O)(=O)Cn2nnnc2CN(Cc2ccco2)Cc2cccs2)cc1 | 324 | -1.6% (inactive) | 6.8% (inactive) | 108% | -85.1% (inactive) | 133% | -0.594 (inactive) | -4.2e-05 (inactive) | 0.00355 (inactive) | 7.14% (inactive) | 6.8% (inactive) |
| Cc1csc(NC(=O)CCS(=O)(=O)c2ccc(Br)cc2)n1 | 721 | 0% (inactive) | -30.9% (inactive) | 91.7% | 5.7% (inactive) | 115% | -0.609 (inactive) | 1.8e-05 (inactive) | 0.00541 (inactive) | -20.4% (inactive) | -7.68% (inactive) |
| CCOc1cc(C2NC(=O)N(C)C(C)=C2C(=O)OC)cc(Br)c1O (stereo not drawn) | 620 | -17.6% (inactive) | -9.6% (inactive) | 110% | -13.7% (inactive) | 104% | -0.611 (inactive) | -4.2e-05 (inactive) | 0.00546 (inactive) | -0.511% (inactive) | 5.13% (inactive) |
| Cc1cc(Nc2ccccc2F)n2ncnc2n1 | 542 | 14.8% (inactive) | -3.9% (inactive) | 137% | -59.1% (inactive) | 111% | -0.566 (inactive) | -2.7e-05 (inactive) | 0.00578 (inactive) | -1.22% (inactive) | 12.8% (inactive) |
| O=C(Nc1ccccc1-c1nc2ccccc2o1)c1ccc2c(c1)OCCO2 | 530 | -7.2% (inactive) | -29.9% (inactive) | 99.2% | 48.6% (inactive) | 87.4% | -0.131 (inactive) | 1.2e-05 (inactive) | 0.0146 (inactive) | 11.3% (inactive) | 13.7% (inactive) |
| C=CCNc1oc(-c2cccc3ccccc23)nc1C#N | 365 | -0.4% (inactive) | 9.2% (inactive) | 98.8% | -110% (inactive) | 97.4% | -0.0687 (active) | 1.5e-06 (inactive) | 0.00477 (inactive) | -4.72% (inactive) | -35.7% (inactive) |
| C=CCSc1nc2c(c(=O)[nH]c(=O)n2C)n1CC | 570 | -3% (inactive) | 6.3% (inactive) | 36.2% | -48% (inactive) | 96.3% | -0.499 (inactive) | -2.4e-05 (inactive) | 0.00669 (inactive) | -5.1% (inactive) | 22.4% (inactive) |
| CCC(C)NCC(O)COCc1ccc(Cl)cc1 (stereo not drawn) | 296 | -2% (inactive) | -4% (inactive) | 98.9% | -9.3% (inactive) | 86.6% | -0.484 (inactive) | -5.9e-06 (inactive) | 0.00563 (inactive) | 15.4% (inactive) | 20.9% (inactive) |
| COc1ccc(-c2nc(CS(=O)CC(=O)N3CCCC3)c(C)o2)cc1 (stereo not drawn) | 465 | 2.6% (inactive) | 6.1% (inactive) | 100% | -51.5% (inactive) | 100% | -0.482 (inactive) | -3.2e-05 (inactive) | 0.006 (inactive) | 26% (inactive) | 5.74% (inactive) |
| Cc1ccccc1NC(=O)CSc1nnc(Cc2cccn2C)n1-c1ccc(F)cc1 | 813 | 4.2% (inactive) | 0% (inactive) | 98.8% | -61% (inactive) | 114% | -0.618 (inactive) | 1.1e-05 (inactive) | 0.00577 (inactive) | -3.98% (inactive) | 29.4% (inactive) |
| CC(=O)Nc1ccc(S(=O)(=O)N2CCN(C(=O)CCC3CCCC3)CC2)cc1 | 312 | -0.8% (inactive) | -12.8% (inactive) | 96.2% | -42.2% (inactive) | 129% | -0.581 (inactive) | 5.8e-05 (inactive) | 0.00522 (inactive) | 24.2% (inactive) | 10.7% (inactive) |
| O=C(CSc1nnnn1C1CCCC1)N1CCN(C(=O)c2ccco2)CC1 | 367 | -10.3% (inactive) | 2% (inactive) | 105% | -54.2% (inactive) | 107% | -0.483 (inactive) | -2.2e-05 (inactive) | 0.00599 (inactive) | -2.14% (inactive) | 16.4% (inactive) |
| COc1ccc(C)cc1NC(=O)CN1CCN(S(=O)(=O)c2ccc(Cl)cc2)CC1 | 409 | -1.5% (inactive) | 4.2% (inactive) | 104% | -76.7% (inactive) | 98.9% | -0.41 (inactive) | -3e-05 (inactive) | 0.0018 (inactive) | 5.97% (inactive) | 15.6% (inactive) |
| Cn1c(=O)c2c(nc(SCC(=O)N3CCCc4ccccc43)n2C)n(C)c1=O | 354 | -5.7% (inactive) | -9.7% (inactive) | 45.1% | -139% (inactive) | 115% | -0.361 (inactive) | -7.1e-05 (inactive) | 0.00482 (inactive) | -0.111% (inactive) | -6.19% (inactive) |
| Cc1cc(=O)[nH]c(SCC(=O)NCc2ccco2)n1 | 355 | 8.2% (inactive) | 0% (inactive) | 95.2% | 12.5% (inactive) | 98% | -0.57 (inactive) | -7.3e-05 (inactive) | 0.00478 (inactive) | 18.4% (inactive) | 20.9% (inactive) |
| COc1ccc(CCNc2oc(-c3ccccc3OC)nc2C#N)cc1 | 216 | -4.3% (inactive) | 4% (inactive) | 86.1% | -19.1% (inactive) | 88.6% | -0.413 (inactive) | 2.3e-05 (inactive) | 0.00318 (inactive) | -0.337% (inactive) | 12.4% (inactive) |
| Cc1cc(C)n(C(=O)C23CC4CC(CC(C4)C2)C3)n1 | 448 | 0.9% (inactive) | 14.6% (inactive) | 102% | -12% (inactive) | 89.4% | -0.514 (inactive) | -2.3e-05 (inactive) | 0.00607 (inactive) | 6.1% (inactive) | 17.9% (inactive) |
